Compounds with a hit are over-represented: about 0.63% of the library has one in this group of screens.
NTR1 agonist = agonists of human NTR1, primary screen, imaging, U2OS cells, beta-arrestin-GFP, high content | Neurotensin receptor type 1 (Homo sapiens), P30989 | NTR1-U2OS beta-arrestin-GFP spot imaging, agonist mode | activation, % at 20 µM | 0.17% of 330,000 active;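 active means activation at or above 40% of the spot to cytoplasm intensity ratio, with at least 20 cells analyzed; inconclusive means wells under 20 cells, flagged as cytotoxic or low count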
Target sequence (P30989 whole entry, looked up): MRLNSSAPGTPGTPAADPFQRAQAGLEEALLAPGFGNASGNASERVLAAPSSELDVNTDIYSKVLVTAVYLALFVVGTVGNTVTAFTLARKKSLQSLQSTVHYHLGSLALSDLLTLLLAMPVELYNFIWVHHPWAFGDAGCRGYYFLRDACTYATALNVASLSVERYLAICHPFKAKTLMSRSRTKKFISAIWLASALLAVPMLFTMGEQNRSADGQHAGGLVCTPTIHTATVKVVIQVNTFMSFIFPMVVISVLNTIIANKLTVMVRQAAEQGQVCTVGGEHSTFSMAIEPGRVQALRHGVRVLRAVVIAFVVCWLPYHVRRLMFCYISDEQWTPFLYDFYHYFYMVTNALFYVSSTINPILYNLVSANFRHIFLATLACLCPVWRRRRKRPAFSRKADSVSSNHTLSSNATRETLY
HIF act = HIF pathway transcriptional activators, primary screen, cell-based, U2OS HRE-luciferase, luminescence; U2OS HRE-luciferase reporter; normalized: DMSO 0%, desferrioxamine 100%; activation, % at 7.5 µM (by protocol); 0.32% of 300,000 active;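 active means mean activation of at least 10% of the iron chelator positive control signal, with at least half of replicates also reaching 10%; inconclusive means mean and replicate majority disagree about reaching 10%; inactive means mean and most replicates under 10%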
Platelet DG rel = inhibitors of platelet dense granule secretion, primary screen, cell-based, MLPCN, human platelets. inhibition, %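 (compounds screened at 7.5 µM in platelet-rich plasma)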. AID 1663, 2009. 0.22% of 300,000 active. human platelet-rich plasma, SFLLRN dense granule ATP release, luminescence;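 active means mean replicate score, as percent of positive control, at or above 50; inconclusive means mean below 50 but at least one replicate at or above 50; inactive means mean and every replicate below 50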
NTR1 ag conf = NTR1 agonists, single-dose retest, confirmation, imaging, U2OS cells, beta-arrestin-GFP, single concentration; shares compounds with NTR1 agonist; NTR1-U2OS beta-arrestin-GFP translocation imaging; activation, % at 20 µM; 38% of 480 active;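 active means mean activation at 20 µM of at least 40%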
Each line names hits and unclear results; the compound was inactive in the other large screens (follow-up assays come after a bar, where shown).

CC(=NCc1ccc2c(c1)OCO2)c1c(O)n(-c2ccc(C)cc2)c(=O)[nH]c1=O	none
COC(=O)C1=Nc2ccccc2/C1=C\c1c(O)n(-c2cc(OC)ccc2OC)c(=O)[nH]c1=O	HIF act 547.6
CNCC1(c2ccccc2)CCCC1	none
Cn1c(NN=O)nc2ccccc21	HIF act 65.8
COc1cccc(C(=O)C2CCCN(Cc3cccc4c3OCO4)C2)c1 (centres undefined)	none
N/C(=N\N=C/c1ccc(-c2ccc(O)c(C(=O)O)c2)o1)N[N+](=O)[O-]	none
CN1CCN(Cc2nc3ccccc3n2C)CC1	none
CCC[C@H](N[C@@H](CCC)[C@H](O)c1ccccc1)[C@H](O)c1ccccc1	none
COc1ccccc1OCC(=O)N1CCCC(N2CCN(c3ccc(F)cc3)CC2)C1 (centres undefined)	none
O=C(CSC1c2ccccc2-c2ccccc21)N/N=C/c1ccccc1O	HIF act 9.9
O=C1NC(=O)N(c2ccccc2)C(=O)/C1=C\C=C\c1ccccc1	NTR1 agonist 73.9 | NTR1 ag conf 49.1
Cc1ccc(N2C(=O)NC(=O)/C(=C/C=C/c3ccco3)C2=O)cc1	Platelet DG rel inconclusive
Cc1ccc(-n2c(CNCc3ccc(F)cc3)nc3ccccc3c2=O)cc1	none
C#CC1(OC(=O)c2ccccc2)CC(C)N(C)CC1C (centres undefined)	none
COC(=O)[C@]12OC[C@]34C([C@@H](O)[C@@H]1O)[C@]1(C)CC(=O)C(O)=C(C)[C@@H]1C[C@H]3OC(=O)[C@H](O)[C@@H]24 (some centres undefined)	HIF act 20.8
CCN(CC)CCNCc1nc2ccccc2c(=O)n1-c1ccc(F)cc1	HIF act 59.8
COc1ccc(OC)c(N=Cc2c(O)n(Cc3ccccc3)c(=S)[nH]c2=O)c1	NTR1 agonist 58.6 | NTR1 ag conf 64.9
COc1ccccc1OCC#CCN1CCCCCC1	none
CN1C(=O)C(=Cc2sc(=O)n(-c3ccccc3)c2N2CCCCC2)C(=O)N(C)C1=O	none (no result: NTR1 agonist)
CCN1C(=O)NC(=O)/C(=C\c2cn(CC(=O)N3CCCC3)c3ccccc23)C1=O	none
COc1ccc2c(c1)/C(=C/c1cnc[nH]1)C(=O)N2	HIF act 9.9
Cc1nc2ccccc2c(=O)n1/N=C/c1cc(Br)cc(Br)c1O	HIF act 181.3
O=c1c(C=NCc2cccs2)c(O)n(C2CCCCC2)c(=O)n1C1CCCCC1	none
C=CC(=O)NCNC(=O)C=C	none (no result: HIF act, Platelet DG rel)
O=C1Nc2ccccc2/C1=C/c1cnc[nH]1	none
COC(=O)[C@@H]1[C@@H](C(=O)OC)C2(c3ccccc3-c3ccccc32)N(c2ccc(Cl)cc2)N1C#N	none
Cc1ccccc1-n1c(O)c(/C=C2/C(c3ccccc3)=Nc3ccccc32)c(=O)[nH]c1=O	none
COc1cccc(-n2c(CN3CCOCC3)nc3ccc([N+](=O)[O-])cc3c2=O)c1	none
COc1ccc(N=Cc2c(O)n(Cc3ccccc3)c(=S)[nH]c2=O)c(OC)c1	none
CCCOc1ccc(C(C)=O)cc1Cc1c(O)[nH]c(=S)[nH]c1=O	none
COc1ccc(/C=N/N=C(/N)N[N+](=O)[O-])c(OC)c1	Platelet DG rel 121.2
CN(C)c1ccc(N=Cc2c(O)n(CCC3=CCCCC3)c(=O)[nH]c2=O)cc1	none
N=C(N)c1c(O)n(C2CCCCC2)c(=O)n(C2CCCCC2)c1=O	NTR1 agonist 53.7 (no result: HIF act, Platelet DG rel) | NTR1 ag conf inactive
CN(C)C(=O)Oc1ccc2c(c1)O/C(=C\c1cccc(Cl)c1)C2=O	none
O=C(c1cc2cc(Br)ccc2[nH]1)N1CCC2(CC1)OCCO2	none
COC(=O)C[C@]1(C(=O)OC)CN(C#N)N(c2ccc(Cl)cc2)C12c1ccccc1-c1ccccc12	NTR1 agonist 41.3 | NTR1 ag conf 62.2
O=C(CSC1c2ccccc2-c2ccccc21)N/N=C/c1ccc(C(=O)O)cc1	none
Cc1nc2ccccc2c(=O)n1-c1ccc(Br)cn1	none
COc1ccccc1C(=O)C1CCCN(Cc2cnc(C)s2)C1 (centres undefined)	none (no result: HIF act)
O=C(c1cc(Br)ccc1Cl)N1CCC2(CC1)OCCO2	HIF act 420.8
FC(F)(F)c1ccc2c(c1)NP(=S)(N1CCOCC1)c1nccn1-2 (centres undefined)	HIF act 69.3
O=C1NC(=O)N(c2ccccc2F)C(=O)/C1=C/c1cn(CC(=O)N2CCOCC2)c2ccccc12	NTR1 agonist 41.7 | NTR1 ag conf inactive
CCN1CCN(C(=O)COc2ccc(S(=O)(=O)Nc3ccc(Cl)cc3)cc2)CC1	none
